Results published in PubChem BioAssay (EPA / NIEHS).
Active and inactive are the calls of the source. How the source made its calls, unless noted: active means hit-call score of the fitted dose curve at least 0.9, where 1 is the maximum; inconclusive means response in the unintended direction; inactive means score below 0.9.

Assay: CPHEA_Stoker_NIS_Cytotoxicity: Cytotoxicity Assessment for CPHEA's Radioactive Iodide Uptake (RAIU) Assay for Sodium/Iodide Symporter (NIS) Inhibition, Stoker and Laws Labs (AID 2283897);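 on AC50: active means loss of ATP signal versus DMSO meaning cytotoxicity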
Conditions: not given
Summary of the method: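 hNIS-HEK293T-EPA human kidney cells were exposed for 2 hours at room temperature to test chemicals (0.001–100uM, 0.5% final DMSO) in HEPES-buffered HBSS, pH 7.4. Viability was read as ATP content by luciferase bioluminescence, loss of signal versus DMSO.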

| SMILES | outcome | AC50 |
| --- | --- | --- |
| CC(=O)O[C@]1(C(C)=O)CC[C@H]2[C@@H]3C=C(Cl)C4=CC(=O)[C@@H]5C[C@@H]5[C@]4(C)[C@H]3CC[C@@]21C | inactive |  |
| CCCCCCCCCCCCCCOS(=O)(=O)O | inactive |  |
| CCN(CC)CCOc1ccc(C(=C(Cl)c2ccccc2)c2ccccc2)cc1 |  | 9.92 µM (active) |
| CCCCCCC(CCCCCCCCCCC(=O)OCC(COC(C)=O)OC(C)=O)OC(C)=O (stereo unspecified) | inactive |  |
| CSc1ccc(Oc2ccc(S(N)(=O)=O)cc2CN(C)C)cc1C | inactive |  |
| Cc1c(C)c2c(c(C)c1O)CCC(C)(COc1ccc(CC3SC(=O)NC3=O)cc1)O2 (stereo unspecified) |  | 12.5 µM (active) |
| CCCCCCC(C=O)=Cc1ccccc1 | inactive |  |
| O=Cc1ccccc1C=O | inactive |  |
| CN(C)CCCN1c2ccccc2Sc2ccc(Cl)cc21 | inactive |  |
| COc1ccc(OC(F)(F)F)cc1CN[C@H]1CCCN[C@H]1c1ccccc1 | inactive |  |
| CC(COCC(C)OC(=O)c1ccccc1)OC(=O)c1ccccc1 (stereo unspecified) | inactive |  |
| Cc1ccc(C(C)(C)C)c(O)c1 | inactive |  |
| CN(C)C(=O)NC1(c2ccccc2)CCN(CCC[C@]2(c3ccc(Cl)c(Cl)c3)CCCN(C(=O)c3ccccc3)C2)CC1 | inactive |  |
| CC(=O)OCC(COC(C)=O)OC(C)=O | inactive |  |
| O=C1OC(c2ccc(O)cc2)(c2ccc(O)cc2)c2ccccc21 | inactive |  |
| CCc1nc(N)nc(N)c1-c1ccc(Cl)cc1 | inactive |  |
| Cc1ccc(-c2cc(C(F)(F)F)nn2-c2ccc(S(N)(=O)=O)cc2)cc1 | inactive |  |
| O=C(Oc1ccccc1)c1cccc(C(=O)Oc2ccccc2)c1 | inactive |  |
| CCC(C)N(C)C(=O)c1cc2ccccc2c(-c2ccccc2Cl)n1 (stereo unspecified) | inactive |  |

Assay: CEETOX_H295R_11DCORT_noMTC: CeeTox H295R High-throughput Steroidogenesis Assay for 11-Deoxycortisol (11DCORT), maximum tolerated concentration (MTC) filtered results only (AID 2283911; active means hit-call score of the fitted dose curve at least 0.9, where 1 is the maximum; inactive means score below 0.9)
Conditions: actives raise or lower the signal
Summary of the method: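 Steroidogenesis was stimulated in H295R cells with 10 uM forskolin for 48 h before a 48 h chemical exposure. Secreted 11-deoxycortisol was measured by tandem mass spectrometry and fitted bidirectionally against DMSO controls.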

| SMILES | AC50 | outcome |
| --- | --- | --- |
| NC(=Nc1ccccc1)Nc1ccccc1 | 82.8 µM (active) |  |
| Nc1nc(=S)c2[nH]cnc2[nH]1 | 44.7 µM (active) |  |
| O=C(Oc1ccccc1)c1cccc(C(=O)Oc2ccccc2)c1 |  | inactive |
| C=CCc1ccc(OC)c(OC)c1 |  | inactive |

Assay: CEETOX_H295R_OHPREG_noMTC: CeeTox H295R High-throughput Steroidogenesis Assay for OH-Pregnenolone (OHPREG), maximum tolerated concentration (MTC) filtered results only (AID 2283912; active means hit-call score of the fitted dose curve at least 0.9, where 1 is the maximum; inactive means score below 0.9)
Conditions: actives raise or lower the signal
Procedure: CEETOX_H295R is a cell-based, multiplexed-readout assay that uses H295R, a human adrenal gland cell line, with measurements taken at 48 hours after chemical dosing in a 96-well plate.CEETOX_H295R_OHPREG_noMTC is one of 12 assay component(s) measured or calculated from the CEETOX_H295R assay (11 hormones and 1 viability assay). It is designed to make measurements of hormone induction, a form of inducible reporter, as detected with absorbance signals by HPLC-MS-MS technology. The concentrations for these components have not been pre-filtered for the maximum tolerated concentration (MTC) based on the MTT assay (_noMTC).Data from the assay component CEETOX_H295R_OHPREG_noMTC was analyzed into 1 assay endpoint. This assay endpoint, CEETOX_H295R_OHPREG_noMTC, was analyzed with bidirectional fitting relative to DMSO as the negative control and baseline of activity. Using a type of inducible reporter, gain or loss-of-signal activity using HPLC-MS-MS was used to understand synthesis of 17alpha-hydroxypregnenolone in H295R cell line at 48hr of chemical exposure, without filtering concentrations for maximum tolerated concentration (MTC). To generalize the intended target to other relatable targets, this assay endpoint is annotated to the steroid hormone intended target family, where the subfamily is progestagens.
Cell culture and media preparation procedures were conducted in accordance with OECD Test No. 456 guidelines, with minor modifications. H295R cells (ATCC CRL-2128) were expanded for 5 passages and frozen in batches in liquid nitrogen. […] For steroid quantification, media samples were shipped to OpAns, LLC (Durham, NC) on dry ice, and samples were thawed to room temperature prior to liquid-liquid extraction. […] Steroid hormones were separated by HPLC, eluted using a reverse phase C18 gradient with electrospray positive ionization, followed by quantification by tandem mass spectrometry (MS/MS). Data were acquired on a MassHunter Workstation Acquisition version B03.01 (Agilent Technologies, Inc.) and processed using MassHunter Quantitative Analysis for QQQ. Accuracy was determined for each hormone analyte from 3 standards to determine upper and lower limits of quantification (ULOQ and LLOQ, respectively) using a 7-point standard curve. Precision and accuracy of the extraction and quantification methods were calculated as the percent relative standard deviation (%RSD) of the spiked standards and percent spiked standard recovered, respectively. The goal was to achieve 100% accuracy (i.e., recover all spiked-in standard at quantification with minimal loss during run time) and good precision (i.e., have %RSD <15% to ensure reproducibility). Test medium was removed following chemical exposure, and cell viability was evaluated in the same wells by MTT. […]

| SMILES | outcome | AC50 |
| --- | --- | --- |
| NC(=Nc1ccccc1)Nc1ccccc1 | inactive |  |
| Nc1nc(=S)c2[nH]cnc2[nH]1 |  | 72.9 µM (active) |
| O=C(Oc1ccccc1)c1cccc(C(=O)Oc2ccccc2)c1 | inactive |  |
| C=CCc1ccc(OC)c(OC)c1 | inactive |  |

Assay: CEETOX_H295R_OHPROG_noMTC: CeeTox H295R High-throughput Steroidogenesis Assay for OH-Progesterone (OHPROG), maximum tolerated concentration (MTC) filtered results only (AID 2283914; active means hit-call score of the fitted dose curve at least 0.9, where 1 is the maximum; inactive means score below 0.9)
Conditions: actives raise or lower the signal
Summary of the method: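 Forskolin 10 uM, 48 h prestim → test cmpd in DMSO (0.1% final), 48 h → medium MTBE extraction → LC-MS/MS quant of 17alpha-OH-progesterone. Bidirectional fit vs DMSO; no MTT-based MTC filtering.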

| SMILES | outcome | AC50 |
| --- | --- | --- |
| NC(=Nc1ccccc1)Nc1ccccc1 | inactive |  |
| Nc1nc(=S)c2[nH]cnc2[nH]1 |  | 74.3 µM (active) |
| O=C(Oc1ccccc1)c1cccc(C(=O)Oc2ccccc2)c1 | inactive |  |
| C=CCc1ccc(OC)c(OC)c1 | inactive |  |
